# Results: PubChem BioAssay AID1860 (The Scripps Research Institute Molecular Screening Center, 2009)
# This is one part of the list. Active and inactive are the calls of the source. No stated cut-off is given here; in the data, active means inhibition above about 8%; inactive means the rest.
# Tested on: VIM-2 metallo-beta-lactamase [Pseudomonas aeruginosa]
# Test: P. aeruginosa VIM-2 enzyme inhibition – biochemical, epi-absorbance, HTS, confirmation (AID 1860);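 further: 0% = enzyme with vehicle and 100% = no enzyme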
# Conditions: purified VIM-2 enzyme, nitrocefin absorbance; at 5.6 µM; active compounds read high
row,Structure (SMILES),inhibition
1,Oc1ccc2ccc3cccc[n+]3c2c1,30.2% (active)
2,c1ccc(-c2nccc(-c3ccc(-n4cnc5ccccc54)cc3)n2)nc1,71.7% (active)
3,Cc1nn(C)cc1N1C(=O)c2cccc3c(N)ccc(c23)C1=O,35.2% (active)
4,COc1cc(/C=C2/SC(=S)N(Cc3ccccc3)C2=O)cc(OC)c1O,13.7% (active)
5,Cc1cc2nc3c(=O)n(Cc4ccccc4)c(=O)[nH]c3nc2cc1N,16.6% (active)
6,NS(=O)(=O)c1ccc(NC(=O)COC(=O)c2c3c(nc4ccccc24)/C(=C\c2ccc4c(c2)OCO4)CCC3)cc1,-1.18% (inactive)
7,Nc1c(C(=O)c2cccs2)sc2nsc(SCCN3CCCCC3)c12,31.7% (active)
8,NC(=O)c1ccc(NC(=O)COC(=O)c2c3c(nc4ccccc24)/C(=C\c2ccc4c(c2)OCO4)CCC3)cc1,-0.41% (inactive)
9,CN1C(=O)c2cccc3c(N)ccc(c23)C1=O,48.4% (active)
10,C/C(=N\Nc1ccc(S(N)(=O)=O)cc1[N+](=O)[O-])c1cccs1,17.3% (active)
11,CCC(=C/c1sc2ccc3ccccc3c2[n+]1C)/C=C1\Sc2ccc3ccccc3c2N1C,12% (active)
